Records with an inconclusive call do not appear. Calls of active or inactive are those of the source. Rule for the calls: active = hit-call score of the fitted dose curve at least 0.9, where 1 is the maximum; inconclusive = response in the unintended direction; inactive = score below 0.9.
read-out: xenobiotic metabolism (CYP2C9), CYP2C9 (gene 1559); assay: CLD_CYP2C9_6hr: CellzDirect (CLD) Gene Expression Assay for xenobiotic metabolism (CYP2C9) at 6 hours (AID 2283664)
Protocol: CLD_6hr is a cell-based, multiplexed-readout assay that uses hepatocyte, a human liver primary cell, with measurements taken at 6 hours after chemical dosing in a 96-well plate.CLD_CYP2C9_6hr is one of 16 assay component(s) measured or calculated from the CLD_6hr assay. It is designed to make measurements of mRNA induction, a form of inducible reporter, as detected with chemiluminescence signals by Quantitative Nuclease Protection Assay (qNPA) technology.Data from the assay component CLD_CYP2C9_6hr was analyzed at the endpoint, CLD_CYP2C9_6hr, in the positive analysis fitting direction relative to DMSO as the negative control and baseline of activity. Using a type of inducible reporter, gain-of-signal activity can be used to understand changes in the reporter gene as they relate to the gene CYP2C9. Furthermore, this assay endpoint can be referred to as a primary readout. To generalize the intended target to other relatable targets, this assay endpoint is annotated to the cyp intended target family, where subfamily is xenobiotic metabolism.
Human hepatocyte cultures were treated daily for two consecutive days with fresh dosing solutions containing appropriate concentrations of the 320 ToxCast chemicals (chemical identities were blinded to CellzDirect and other ToxCast collaborators), vehicle control (0.2% DMSO), and positive control inducers as summarized in Table 1. Due to the large number of treatment groups and chemicals examined, the ToxCast chemicals were divided into two groups (spanning two independent cultures of hepatocytes from separate donor preparations (Hu778: ToxCast plates 1 and 2; Hu776: ToxCast plates 3 and 4). Each preparation of human hepatocyte cultures was treated with respective vehicle control, medium only control, set of six positive controls/reference chemicals for the five hepatic receptor pathways, and a subset of eight of the ToxCast chemicals (indoxacarb, pyrithiobac-sodium, norflurazon, cyhalofop-butyl, methomyl, thiram, acetochlor, and propiconazole). These replicate data, coupled with internal replicates designed within the blinded ToxCast chemical library, provided additional data to evaluate interindividual differences between hepatocyte preparations and their potential impact on chemical profiles.Cell morphology and integrity were evaluated using phase-contrast microscopy as an indicator of hepatocyte cell health (Tyson & Green, 1987). Cultures for each treatment group (i.e., media, vehicle [0.2% DMSO], positive control inducers [multiple concentrations], and the ToxCast chemicals [multiple concentrations]) were observed and cell morphology was assessed relative to vehicle control cultures at each harvest time point (0, 6, 24, or 48 h). […] Images were evaluated at the conclusion of the study to assess changes in cell integrity and account for the effects of chemical exposure on uncharacteristic changes in concentration-dependent gene expression profiles. The results from these determinations of apparent cytotoxicity were annotated (yes/no) alongside the corresponding qNPA data for reference.At the conclusion of each treatment period, hepatocyte cultures (96-well) were washed with 1 volume of HBSS, lysed by addition of 25 ul ArrayPlate lysis buffer (HTG, Tucson, AZ), and 70 ul/well of Denaturation Oil, denatured by incubation at 95C for 10 min, and frozen at approximately -70C until analysis by nuclease protection assay (qNPA) (Roberts et al., 2007). For qNPA analysis, cell lysates were thawed at 50C for approximately 30 min, qNPA probes were added, and samples were incubated at 95C for 10 min to begin the detection process by denaturing the target RNA, dissociating the duplexes and secondary structure hybridization. At the conclusion of the hybridization period, S1 nuclease reagent was added to each sample to digest all nonprotected nucleotides at 50C for 60-90 min. […]

Row | SMILES | outcome
1 | Cc1cc(C)nc(NC(=O)NS(=O)(=O)c2ccccc2C(=O)OC2COC2)n1 | inactive
2 | CNC(=O)CSP(=S)(OC)OC | inactive
3 | COc1cc(OC)nc(NC(=O)NS(=O)(=O)c2cc(NC=O)ccc2C(=O)N(C)C)n1 | inactive
4 | COC(=O)c1ccccc1S(=O)(=O)NC(=O)N(C)c1nc(C)nc(OC)n1 | inactive
5 | C[C@H]1[C@H](c2ccc(Cl)cc2)SC(=O)N1C(=O)NC1CCCCC1 | inactive
6 | O=[N+]([O-])/N=C1\NCCN1Cc1ccc(Cl)nc1 | inactive
7 | Cc1[nH]c(=O)n(C(C)(C)C)c(=O)c1Cl | inactive
8 | O=C(O)COc1ccc(Cl)cc1Cl | inactive
9 | Oc1cc(Cl)ccc1Oc1ccc(Cl)cc1Cl | inactive
10 | CCc1ccc(C(=O)NN(C(=O)c2cc(C)cc(C)c2)C(C)(C)C)cc1 | inactive
11 | O=C(NC(=O)c1c(F)cccc1F)Nc1ccc(OC(F)(F)C(F)OC(F)(F)F)c(Cl)c1 (centres undefined) | inactive
12 | CNC(=O)Oc1ccccc1OC(C)C | inactive
13 | O=C(O)CCCOc1ccc(Cl)cc1Cl | inactive
14 | CCCN(CCOc1c(Cl)cc(Cl)cc1Cl)C(=O)n1ccnc1 | inactive
15 | CC1(c2ccc(Oc3ccccc3)cc2)OC(=O)N(Nc2ccccc2)C1=O (centres undefined) | inactive
16 | CCC(C)(NC(=O)c1cc(Cl)c(C)c(Cl)c1)C(=O)CCl (centres undefined) | inactive
17 | OCCOc1ccccc1 | inactive
18 | COC(=O)c1ccccc1CS(=O)(=O)NC(=O)Nc1nc(OC)cc(OC)n1 | inactive
19 | [2H]C1([2H])[n+]2ccccc2-c2cccc[n+]2C1([2H])[2H] | inactive
